In the library only some 2.4% were active in any assay of this set; here they are far more common.
Pol beta inh = inhibitors of human DNA polymerase beta; P06746; Pol beta primer extension/strand displacement, fluorescence kinetic; Potency, µM (doses to about 114 µM), actives largely listed as inhibitors; 1.3% of 340,000 active
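Homogeneous kinetic assay of primer extension and strand displacement by 10 nM Pol beta, preincubated 15 min at room temperature with compound before 50 nM substrate (final) was added. Read at 0 and 10 min; four-parameter Hill fit.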
TDP1 inh = TDP1 (human) enzyme inhibition | Q9NUW8 | recombinant TDP1, AlphaScreen DNA substrate cleavage | Potency, µM (series often up to 130 µM), actives largely listed as inhibitors | 0.28% of 350,000 active; further: nearly all actives have a fitted effect of over 40% in size
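Tdp1 1 nM final; 15 min RT w/ cpd; substrate 15 nM, 5 min; beads 10 ug/ml, 10 min; AlphaScreen read. Neg ctrl: no enzyme.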
Pol eta inh = blocks human DNA polymerase eta activity. Q9Y253. recombinant Pol eta, fluorescent DNA replication assay. Potency, µM (highest dose often 114 µM), actives largely listed as inhibitors. 1.2% of 390,000 active
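Fluorescent replication assay: 50 nM final substrate added after a 15 min room-temperature compound preincubation with 10 nM enzyme. Signal taken at 0 min and again at 10 min.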
Pol kappa inh = inhibitors of human DNA polymerase kappa; Potency, µM (series often up to 107 µM), most hits filed as inhibitors; Q9UBT6; purified Pol kappa, fluorescent DNA synthesis assay, 10 min; AID 588579; 0.53% of 400,000 active
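Kinetic fluorescence readout at 0 and 10 min followed reaction start with substrate at 50 nM final. Beforehand, enzyme (10 nM Pol kappa) stood 15 min with compound at room temperature; buffer-only wells were negative controls.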
POLI inh = DNA polymerase iota (human) inhibition. Potency, µM (titrated, usually from 115 µM), hits mostly inhibitors. Pol iota fluorescent replication assay, 10 min. AID 588590. 1% of 390,000 active
Target sequence (Q9UNA4 whole entry, looked up): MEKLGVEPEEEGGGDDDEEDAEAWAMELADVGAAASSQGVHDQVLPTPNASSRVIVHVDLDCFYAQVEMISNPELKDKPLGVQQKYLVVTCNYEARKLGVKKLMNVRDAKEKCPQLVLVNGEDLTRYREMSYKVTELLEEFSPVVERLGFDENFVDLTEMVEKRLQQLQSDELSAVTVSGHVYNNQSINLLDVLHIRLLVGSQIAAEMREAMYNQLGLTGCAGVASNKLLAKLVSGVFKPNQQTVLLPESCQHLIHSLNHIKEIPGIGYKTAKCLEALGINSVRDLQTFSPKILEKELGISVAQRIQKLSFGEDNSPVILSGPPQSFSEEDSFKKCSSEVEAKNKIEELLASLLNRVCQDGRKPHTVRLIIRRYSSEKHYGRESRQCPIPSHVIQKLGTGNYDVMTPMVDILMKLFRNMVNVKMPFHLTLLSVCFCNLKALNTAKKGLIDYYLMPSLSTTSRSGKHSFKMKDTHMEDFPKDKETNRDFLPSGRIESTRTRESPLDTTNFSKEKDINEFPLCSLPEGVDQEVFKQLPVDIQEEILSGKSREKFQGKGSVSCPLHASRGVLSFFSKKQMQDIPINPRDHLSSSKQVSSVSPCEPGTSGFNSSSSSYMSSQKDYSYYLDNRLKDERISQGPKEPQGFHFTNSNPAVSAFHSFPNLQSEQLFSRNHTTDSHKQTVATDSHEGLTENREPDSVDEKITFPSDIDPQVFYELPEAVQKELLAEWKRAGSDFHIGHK
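Pol iota at 10 nM preincubated 15 min with compounds at room temperature; reaction started with fluorescent substrate, 50 nM final. Fluorescence read kinetically at 0 and 10 min; buffer-only wells as negative control.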
FEN1 inhibitor = blocks human flap endonuclease 1; 0.35% of 390,000 active; Potency, µM (highest dose often 114 µM), usual class: inhibitors; Recombinant FEN1 flap cleavage, fluorescence, 15 min; P39748; further: nearly all actives have a fitted effect of over 65% in size
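In this screen, 50 nM flap DNA substrate was added to 10 nM FEN1 pretreated with compound for 15 min at room temperature; cleavage was followed with reads at 0 and 15 min, and Hill fitting gave concentration–response parameters.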
Large screens that a line does not name were inactive. The call rests on the fitted dose curve; in most records, active means well fitted curve in the direction sought with a large enough effect; inconclusive means small, poorly fitted or top-dose-only effect, or another doubt; inactive means no such curve, though single readings can be large; an effect the other way counts as inactive or inconclusive.

CC(=O)Nc1ccc(Nc2nc(Nc3ccc(Cl)cc3)nc(N3CCOCC3)n2)cc1	POLI inh inconclusive (no result: Pol beta inh, Pol eta inh)
CCOC(=O)CN1C(=O)S/C(=C/c2ccc(OC)c([N+](=O)[O-])c2)C1=O	none
NC(=O)c1oc2ccccc2c1NC(=O)c1nc2ccccc2s1	Pol beta inh inconclusive, TDP1 inh 79µM, Pol eta inh inconclusive, POLI inh inconclusive
Cn1cc(C(=O)NCc2ccccc2Cl)c(=O)c2cc(S(=O)(=O)N3CCCCCC3)ccc21	none
Cc1nc2c(cc1C(=O)N/N=C/c1ccc(O)c(O)c1)c(=O)n(C)c(=O)n2C	Pol beta inh 44.7µM, Pol eta inh inconclusive, POLI inh inconclusive
N#C/C(=C(/O)CCl)c1nc2c(s1)CCc1ccccc1-2	Pol beta inh inconclusive, Pol eta inh 35µM, POLI inh inconclusive, FEN1 inhibitor inconclusive
CCOc1ccc(C(=O)Nc2cccc(C(=O)O)c2)cc1Cl	none
CCc1ccccc1NC(=O)C1CCCN1S(=O)(=O)c1ccc(-c2ccc(=O)[nH]n2)s1 (stereo unspecified)	Pol eta inh 40µM, POLI inh inconclusive
Oc1c(CN2CCc3ccccc3C2)cc(Cl)c2cccnc12	FEN1 inhibitor 39.8µM
COc1ccccc1N1CCN(C(=O)c2cc3ccc4ccc(C)[nH]c4c3n2)CC1	none
COC(=O)c1cc2oc(C)cc2n1Cc1c(C)cc(C)cc1C	none
COc1ccc(NC(=O)c2cc(-c3ccc(C)o3)nc3ccccc23)cc1OC	Pol beta inh 35.5µM, Pol eta inh inconclusive, Pol kappa inh inconclusive, POLI inh inconclusive
Cc1nc(SCC(=O)Nc2sccc2C(N)=O)c2c(C)c(C)sc2n1	none (no result: Pol beta inh, TDP1 inh, Pol kappa inh, POLI inh, FEN1 inhibitor)
CCCc1cc2c(=O)c(-c3nc4ccccc4s3)c(COCC(=O)O)oc2cc1O	Pol eta inh 79µM, POLI inh inconclusive
O=C1C(=O)C(c2cc(O)c(O)c(O)c2)Oc2cc(O)cc(O)c21 (stereo unspecified)	Pol kappa inh 1.26µM, POLI inh 1.41µM, FEN1 inhibitor 1.41µM (no result: Pol beta inh, TDP1 inh, Pol eta inh)
CCC(C)NC(=O)c1ccc2nc(-c3ccco3)c(-c3ccco3)nc2c1 (stereo unspecified)	Pol kappa inh inconclusive, POLI inh 22µM, FEN1 inhibitor inconclusive (no result: Pol beta inh, TDP1 inh, Pol eta inh)
NS(=O)(=O)c1ccc(N=C2C(=O)Nc3ccccc32)cc1	none
O=C(Nc1ccc(C(F)(F)F)cc1)C1CCCN(c2cnccn2)C1 (stereo unspecified)	Pol beta inh inconclusive, Pol eta inh inconclusive
O=C(Cc1nnc(-c2nc3ccccc3[nH]2)o1)Nc1cc(C(F)(F)F)ccc1Cl	none (no result: Pol beta inh, Pol eta inh, Pol kappa inh, POLI inh, FEN1 inhibitor)
O=C(N/N=C/C=C\c1ccco1)c1cccs1	Pol beta inh 22µM, Pol eta inh inconclusive, Pol kappa inh inconclusive, POLI inh 25µM
CCN(CC)CCNc1cccc2sc3ccccc3c(=O)c12	none (no result: Pol beta inh, TDP1 inh, Pol kappa inh, POLI inh, FEN1 inhibitor)
Cc1ccccc1Nc1nn2c(=O)c3ccccc3nc2s1	none
Cc1ccc(-c2cc(C(=O)Nc3nccs3)c3ccccc3n2)o1	Pol beta inh 25.1µM, Pol eta inh inconclusive, POLI inh inconclusive
Cc1ccc(-c2cc(C(=O)N3CCN(c4ccc(O)cc4)CC3)c3ccccc3n2)cc1	POLI inh inconclusive (no result: Pol beta inh)
N#Cc1ccc(/C=C2\CCCCn3c2nc2cc(C(=O)O)ccc2c3=O)cc1	Pol beta inh inconclusive (no result: TDP1 inh)
COc1ccc(/C=N/N=C2/NC(=O)C(CC(=O)O)S2)cc1OCc1ccccc1Cl (stereo unspecified)	Pol eta inh inconclusive
S=C1NC=NC2N=CNC12 (stereo unspecified)	TDP1 inh 14.1µM (no result: Pol beta inh, Pol eta inh, POLI inh, FEN1 inhibitor)
COc1ccc(-c2cc(Cl)cc3c(=O)c4ccccc4n(C)c23)cc1F	none (no result: TDP1 inh)
CN(C)c1ccc(/C=C2\C=Cc3ccccc32)c(F)c1	POLI inh inconclusive (no result: Pol beta inh, TDP1 inh, Pol eta inh)
Cc1cccc(N2CCN(C(=O)CS(=O)(=O)c3cccc4nsnc34)CC2C)c1 (stereo unspecified)	none
Cc1cc(C)c2c(=O)cc(C(=O)NCCc3ccc(S(N)(=O)=O)cc3)oc2c1	none
COc1ccc(-n2nc3c(N4CCC(C(=O)NCc5cccc(F)c5)CC4)nnc(C)c3c2C)cc1	Pol eta inh inconclusive, FEN1 inhibitor inconclusive
CCOC(=O)c1cnn(-c2cccc(Cl)c2)c1C1CCN(C(=O)OC(C)(C)C)CC1	Pol beta inh inconclusive
CN(C)CCCNC(=O)c1ccccn1	none
Cn1c2ccccc2c(=O)c2ccc(C#CC3(N)CCCCC3)cc21	Pol beta inh 35µM, Pol kappa inh inconclusive, POLI inh inconclusive, FEN1 inhibitor 22µM (no result: TDP1 inh)
